Laboratory results reported in PubChem BioAssay (Tox21).
Where “and” joins values, the source holds several entries; their conditions need not be identical. Identical values can stand only once. Records with an inconclusive call do not appear. A call without a number means that no potency is given here. Where a structure was tested more than once in an assay, its records may differ in their call. Calls of active or inactive are those of the source. Unless noted, the call rests on the fitted dose curve; in most records, active means well fitted curve in the direction sought with a large enough effect in the repeat runs; inconclusive means weak or mixed curves; inactive means no such curve, though single readings can be large; an effect the other way counts as inactive or inconclusive.

How the values were obtained:
[1] = qHTS assay to identify small molecule antagonists of the androgen receptor (AR) signaling pathway using the MDA cell line in the presence of 0.5 nM R1881 - cell viability counter screen (AID 1259242); further: nearly all actives have a fitted effect of over 45% in size; further: potency means the concentration at half of the fitted maximal effect
In short: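 Cells seeded at 3,000/well and allowed 5 hr at 37C, 0% CO2 before compound transfer and R1881 (0.5 nM final) addition; 16 hr later, live-cell protease fluorescence indicated cytotoxicity.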

[2] = molecular target: Androgen receptor (Homo sapiens) (UniProt P10275); test: qHTS assay to identify small molecule antagonists of the androgen receptor (AR) signaling pathway using the MDA cell line in the presence of 0.5 nM R1881 (AID 1259243); further: nearly all actives have a fitted effect of over 50% in size
Androgen receptor (Homo sapiens), sequence (P10275 whole entry, looked up): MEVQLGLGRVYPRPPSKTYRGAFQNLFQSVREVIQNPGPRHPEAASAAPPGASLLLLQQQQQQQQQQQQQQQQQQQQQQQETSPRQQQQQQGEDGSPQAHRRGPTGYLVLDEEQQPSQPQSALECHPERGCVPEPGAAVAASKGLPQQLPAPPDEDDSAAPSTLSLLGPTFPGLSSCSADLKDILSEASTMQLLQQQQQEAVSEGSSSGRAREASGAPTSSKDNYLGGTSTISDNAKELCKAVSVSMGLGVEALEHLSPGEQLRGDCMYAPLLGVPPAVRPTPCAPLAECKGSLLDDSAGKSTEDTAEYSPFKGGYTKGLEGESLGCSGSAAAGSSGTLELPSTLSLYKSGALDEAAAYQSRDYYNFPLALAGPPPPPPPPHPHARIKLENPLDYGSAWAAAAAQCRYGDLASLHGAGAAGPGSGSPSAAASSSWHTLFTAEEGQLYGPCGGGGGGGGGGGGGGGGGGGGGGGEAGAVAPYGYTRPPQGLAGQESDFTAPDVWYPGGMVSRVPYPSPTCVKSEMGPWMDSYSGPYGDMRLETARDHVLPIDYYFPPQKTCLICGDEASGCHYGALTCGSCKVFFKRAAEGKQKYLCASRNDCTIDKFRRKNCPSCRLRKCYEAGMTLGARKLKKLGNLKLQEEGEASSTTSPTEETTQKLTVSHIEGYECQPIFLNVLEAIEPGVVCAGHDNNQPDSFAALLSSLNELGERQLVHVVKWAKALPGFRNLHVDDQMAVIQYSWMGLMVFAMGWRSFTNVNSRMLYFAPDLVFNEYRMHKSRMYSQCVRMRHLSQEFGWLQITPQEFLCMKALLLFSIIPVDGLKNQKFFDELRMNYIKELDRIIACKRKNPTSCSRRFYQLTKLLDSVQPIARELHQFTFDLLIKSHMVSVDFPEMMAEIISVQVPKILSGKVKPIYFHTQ
In short: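 Luminescence from an AR/GR-responsive MMTV-luciferase construct in MDA-kb2 breast carcinoma cells, read 30 min after ONE-Glo, following 16 hr co-treatment with compounds and 0.5 nM R1881.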

[3] = qHTS assay to identify small molecule phospholipidosis (PLD) inducers (AID 1259344; active means well fitted curve in the direction sought with a large enough effect; an effect the other way counts as inactive or inconclusive)
In short: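 Read-out is LipidTOX Red fluorescence (ex 595/em 615) imaged in HepG2 cells after 24 h compound exposure at 37 C, with Hoechst nuclear counterstain (ex 352/em 461) allowing per-cell normalisation.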

[4] = qHTS assay to identify small molecule HDAC inhibitors - cell viability counter screen (AID 1259365); further: series mostly up to about 92 µM; nearly all actives have a fitted effect of over 50% in size
In short: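 Counter screen in wild-type HCT-116 cells: compounds dissolved in DMSO are pin-transferred onto overnight-plated cells and left 2hr at 37C. ATP-based CellTiter-Glo luminescence then measures viable cells.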

[5] = qHTS assay to identify small molecule antagonists of the sonic hedgehog signaling (Shh) pathway - cell viability counter screen (AID 1259367); further: nearly all actives have a fitted effect of over 55% in size; further: potency means the concentration at half of the fitted maximal effect
In short: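 Fluorescence read-out (CellTiter-Fluor, 1 hr at 37C) taken after 23 hr compound treatment of 3T3 Gli1-Luc cells stimulated with conditioned medium. Cells were seeded at 2,000 per well and pre-incubated 4 hr.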

[6] = qHTS assay to identify small molecule agonists of the sonic hedgehog signaling (Shh) pathway (AID 1259368; calls by dose curve;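 further: NIH/3T3-derived 3T3Gli1-Luc cells carrying a stable Gli1-driven firefly luciferase reporter; series mostly up to about 92 µM; nearly all actives have a fitted effect of over 15% in size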)
In short: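 Following a 24 hr incubation with DMSO-dissolved compounds at 37 C, 5% CO2, Gli1-Luc NIH/3T3-derived cells received luciferase reagent for 30 min at room temperature prior to luminescence measurement.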

[7] = qHTS assay to identify small molecule agonists of the androgen receptor (AR) signaling pathway in the presence of an antagonist - cell viability counter screen (AID 1259379); further: nearly all actives have a fitted effect of over 25% in size; further: potency means the concentration at half of the fitted maximal effect
In short: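 Each compound was tested at 15 concentrations on MDA-kb2 cells in the presence of 3.0uM nilutamide. Viability was measured by CellTiter-Fluor fluorescence after a 16 hr incubation at 37C in a CO2-free atmosphere.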

[8] = qHTS assay to identify small molecule agonists of the estrogen receptor beta (ER-beta) signaling pathway - cell viability counter screen (AID 1259380); further: nearly all actives have a fitted effect of over 30% in size; further: potency means the concentration at half of the fitted maximal effect
In short: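 Compounds dissolved in DMSO were pin-transferred onto ER-beta-UAS-bla HEK293T cells that had settled 6 hr, and exposure ran 16 hr at 37C. Following the reporter read, CellTiter-Glo luminescence after 30 min at room temperature indicated cytotoxicity.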

[9] = molecular target: Androgen receptor (Homo sapiens) (UniProt P10275); test: qHTS assay to identify small molecule agonists of the androgen receptor (AR) signaling pathway in the presence of an antagonist (AID 1259381; calls by dose curve; further: nearly all actives have a fitted effect of over 15% in size)
In short: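 Plated MDA-kb2 cells (3,000/well) were pre-incubated 5hr, given nilutamide (3.0uM final) or buffer, then dosed with compounds in DMSO at 15 concentrations. Luciferase activity was quantified by luminescence after 16hr at 37C.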

[10] = qHTS assay to identify small molecule antagonists of the estrogen receptor beta (ER-beta) signaling pathway - cell viability counter screen (AID 1259382); further: series mostly up to about 92 µM; nearly all actives have a fitted effect of over 55% in size
In short: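 CellTiter-Glo ATP luminescence measured after the LiveBLAzer read in the same wells; ER-beta-UAS-bla HEK293T cells, 16 hr compound treatment with 1nM 17-beta-estradiol agonist at 37C, 5% CO2.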

[11] = qHTS assay to identify small molecule agonists or antagonists of the thyroid stimulating hormone receptor (TSHR) signaling pathway - wild type cell line counter screen (AID 1259384; calls by dose curve)
In short: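 Wild-type Hek293 cells, 800/well, 18 h at 37C, then compound with Ro20-1724 for 30 min RT. cAMP by HTRF (cAMP-d2/anti-cAMP cryptate), 1 h RT, fluorescence read. 15 concentrations, triplicates.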

[12] = molecular target: Thyrotropin receptor (Homo sapiens) (UniProt P16473); test: qHTS assay to identify small molecule antagonists of the thyroid stimulating hormone receptor (TSHR) signaling pathway (AID 1259385; calls by dose curve; further: nearly all actives have a fitted effect of over 20% in size)
Thyrotropin receptor (Homo sapiens), sequence (P16473 whole entry, looked up): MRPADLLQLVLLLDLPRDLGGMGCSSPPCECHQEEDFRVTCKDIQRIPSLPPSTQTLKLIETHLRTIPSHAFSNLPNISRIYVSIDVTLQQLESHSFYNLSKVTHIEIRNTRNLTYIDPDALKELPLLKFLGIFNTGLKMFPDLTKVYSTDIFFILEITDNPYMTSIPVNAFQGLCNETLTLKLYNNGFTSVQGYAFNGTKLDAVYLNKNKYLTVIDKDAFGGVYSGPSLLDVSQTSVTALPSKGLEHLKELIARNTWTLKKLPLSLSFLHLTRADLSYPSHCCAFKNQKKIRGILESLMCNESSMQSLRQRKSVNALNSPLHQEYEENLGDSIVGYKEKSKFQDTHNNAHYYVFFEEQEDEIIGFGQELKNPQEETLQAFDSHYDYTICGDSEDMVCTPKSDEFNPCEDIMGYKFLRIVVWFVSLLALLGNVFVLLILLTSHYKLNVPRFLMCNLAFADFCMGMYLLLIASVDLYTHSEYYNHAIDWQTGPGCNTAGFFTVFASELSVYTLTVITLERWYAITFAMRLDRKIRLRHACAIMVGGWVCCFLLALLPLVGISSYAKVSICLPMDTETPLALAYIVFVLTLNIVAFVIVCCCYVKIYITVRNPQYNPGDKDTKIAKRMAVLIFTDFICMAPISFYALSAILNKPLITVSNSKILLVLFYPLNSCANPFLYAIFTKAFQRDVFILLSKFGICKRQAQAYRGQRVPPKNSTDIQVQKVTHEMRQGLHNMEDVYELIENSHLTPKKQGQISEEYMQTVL
In short: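 TSHR-HEK293 cells (800/well) plated 18 h, then compounds with Ro20-1724 and TSH at 1.5 ng/mL final, 30 min at room temperature. cAMP quantified by HTRF (cAMP-d2/anti-cAMP-cryptate, 1 h); 15 concentrations in triplicate.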

[13] = molecular target: Estrogen receptor (Homo sapiens) (UniProt P03372); test: qHTS assay to identify small molecule antagonists of the estrogen receptor alpha (ER-alpha) signaling pathway using the BG1 cell line in the presence of 0.1 nM 17-beta-estradiol (AID 1259244); further: nearly all actives have a fitted effect of over 50% in size; further: potency means the concentration at half of the fitted maximal effect
Estrogen receptor (Homo sapiens), sequence (P03372 whole entry, looked up): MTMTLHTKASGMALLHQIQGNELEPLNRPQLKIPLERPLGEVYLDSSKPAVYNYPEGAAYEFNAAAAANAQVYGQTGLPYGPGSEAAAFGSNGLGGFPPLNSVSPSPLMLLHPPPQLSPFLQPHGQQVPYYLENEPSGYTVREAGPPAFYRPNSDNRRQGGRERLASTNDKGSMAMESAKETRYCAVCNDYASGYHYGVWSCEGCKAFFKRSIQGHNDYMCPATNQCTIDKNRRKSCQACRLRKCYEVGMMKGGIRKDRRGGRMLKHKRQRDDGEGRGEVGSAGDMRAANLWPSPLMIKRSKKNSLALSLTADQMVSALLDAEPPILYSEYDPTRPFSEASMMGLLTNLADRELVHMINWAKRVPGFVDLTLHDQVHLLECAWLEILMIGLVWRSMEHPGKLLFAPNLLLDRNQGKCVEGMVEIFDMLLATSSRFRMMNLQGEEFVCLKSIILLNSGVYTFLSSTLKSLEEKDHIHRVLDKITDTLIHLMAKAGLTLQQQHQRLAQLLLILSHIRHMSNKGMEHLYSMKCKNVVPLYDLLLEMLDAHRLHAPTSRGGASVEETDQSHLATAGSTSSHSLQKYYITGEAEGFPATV
In short: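 Luciferase signal from VM7Luc4E2 ERE-reporter cells, co-dosed with test compound and 0.1 nM final 17beta-estradiol for 22 h, read with ONE-Glo.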

[14] = qHTS assay to identify small molecule HDAC inhibitors (AID 1259364); further: potency means the concentration at half of the fitted maximal effect;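 further: wild-type HCT-116 cells with endogenous class I/II HDAC activity; nearly all actives have a fitted effect of over 45% in size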
In short: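 HCT-116 wt cells, 1,500/well, overnight attach. Compounds (DMSO) 2 h, 37 °C. HDAC-Glo I/II, 30 min RT. Luminescence.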

[15] = qHTS assay to identify small molecule agonists of the sonic hedgehog signaling (Shh) pathway - cell viability counter screen (AID 1259366); further: nearly all actives have a fitted effect of over 50% in size; further: potency means the concentration at half of the fitted maximal effect
In short: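 Cells are plated at 2,000 per well and left 4hr at 37C, 5% CO2 before compound addition. After 23hr of treatment, CellTiter-Fluor reagent is added for 1hr at 37C and fluorescence is measured.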

[16] = qHTS assay to identify small molecule antagonists of the sonic hedgehog signaling (Shh) pathway (AID 1259369; calls by dose curve; further: nearly all actives have a fitted effect of over 45% in size; further: potency means the concentration at half of the fitted maximal effect)
In short: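 Read-out is luminescence from a firefly luciferase gene controlled by the Gli1 response element, in 3T3Gli1-Luc cells pre-incubated 4hr then exposed to compounds and conditioned medium for 24hr.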

[17] = molecular target: Estrogen receptor beta (Homo sapiens) (UniProt Q92731); test: qHTS assay to identify small molecule antagonists of the estrogen receptor beta (ER-beta) signaling pathway (AID 1259378; active means well fitted inhibition curve with a large enough effect in the signal ratio in the repeat runs, not every such curve was filed as active; the % refers to the signal ratio)
Estrogen receptor beta (Homo sapiens), sequence (Q92731 whole entry, looked up, the tested form may be a part): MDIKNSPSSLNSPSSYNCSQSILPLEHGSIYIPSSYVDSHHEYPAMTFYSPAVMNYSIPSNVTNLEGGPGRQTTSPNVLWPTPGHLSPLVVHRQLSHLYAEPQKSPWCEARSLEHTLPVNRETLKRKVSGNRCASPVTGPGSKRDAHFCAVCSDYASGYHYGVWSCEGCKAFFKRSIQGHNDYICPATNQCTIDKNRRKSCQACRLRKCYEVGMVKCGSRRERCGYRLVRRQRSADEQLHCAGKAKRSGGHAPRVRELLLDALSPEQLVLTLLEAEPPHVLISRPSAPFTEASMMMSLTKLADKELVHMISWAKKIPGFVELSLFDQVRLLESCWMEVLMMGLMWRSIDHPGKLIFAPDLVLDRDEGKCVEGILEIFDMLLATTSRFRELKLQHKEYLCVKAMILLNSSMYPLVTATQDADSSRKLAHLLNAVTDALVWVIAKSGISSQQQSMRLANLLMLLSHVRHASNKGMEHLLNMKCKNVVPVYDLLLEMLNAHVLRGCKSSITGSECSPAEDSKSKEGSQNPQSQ
In short: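 ER-beta-UAS-bla HEK293T cells in 2% charcoal-stripped FBS medium treated with compound plus 1nM final 17-beta-estradiol for 16 hr at 37C. Beta-lactamase reporter read by FRET substrate fluorescence after 2 hours at room temperature.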

[18] = molecular target: Estrogen receptor (Homo sapiens) (UniProt P03372); test: qHTS assay to identify small molecule agonists of the estrogen receptor alpha (ER-alpha) signaling pathway in the presence of an antagonist (AID 1259383; calls by dose curve; further: top concentration of the series differs between compounds; nearly all actives have a fitted effect of over 15% in size)
In short: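 Luminescent ERE-luciferase reporter, VM7Luc4E2 cells (endogenous ER-alpha); 10.0nM ICI-182,780 final; 15-point compound titration; 22hr at 37C; ONE-Glo, 30min RT.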

[19] = molecular target: Estrogen receptor beta (Homo sapiens) (UniProt Q92731); test: qHTS assay to identify small molecule agonists of the estrogen receptor beta (ER-beta) signaling pathway (AID 1259377; active means well fitted activation curve with a large enough effect in the signal ratio in the repeat runs, not every such curve was filed as active; the % refers to the signal ratio)
In short: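 Agonist mode cell assay in GripTite HEK293T cells expressing an ER-beta fusion that drives beta-lactamase from an Upstream Activator Sequence; 16 hr compound exposure at 37C, then 2 h LiveBLAzer B/G FRET substrate at room temperature, fluorescence read-out.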

| SMILES | Potency [1] | Potency [2] | outcome [3] | Potency [4] | Potency [5] | Potency [6] | Potency [7] | Potency [8] | Potency [9] | Potency [10] | outcome [11] | Potency [12] | Potency [13] | Potency [14] | Potency [15] | Potency [16] | Potency [17] | Potency [18] | Potency [19] |
| --- | --- | --- | --- | --- | --- | --- | --- | --- | --- | --- | --- | --- | --- | --- | --- | --- | --- | --- | --- |
| CN1CC[C@]23c4c5ccc(O)c4O[C@H]2[C@@H](O)C=C[C@H]3[C@H]1C5 | inactive | inactive | inactive | inactive | inactive | inactive | inactive | inactive | inactive | inactive | inactive | inactive | – | – | – | – | – | – | – |
| Nc1ccc2c(c1)Cc1ccccc1-2 | inactive | – | – | inactive | inactive | inactive | inactive | inactive | – | inactive | – | – | inactive | inactive | inactive | inactive | inactive | inactive | – |
| C[C@H](N)[C@H](O)c1ccc(O)c(O)c1 | inactive | – | inactive | inactive | inactive | inactive | inactive | – | – | inactive | – | – | inactive | inactive | inactive | – | – | – | inactive |
| CCCBr | inactive | – | – | inactive | inactive | inactive | inactive | inactive | – | inactive | inactive | – | inactive | – | inactive | inactive | – | – | – |
| C[C@H]1O[C@H](OC2[C@@H](O)[C@@H](O)C(O)[C@H](O)[C@H]2O)[C@@H](N)C[C@@H]1N=C(N)C(=O)O (some centres undefined) | inactive | – | – | inactive | inactive | inactive | inactive | inactive | – | inactive | inactive | inactive | inactive | inactive | inactive | inactive | inactive | inactive | inactive |
| O=C(N/N=C/c1ccc([N+](=O)[O-])o1)c1cc([N+](=O)[O-])cc([N+](=O)[O-])c1O | – | – | inactive | inactive | 10.6 µM (active) | inactive | 11.9 µM (active) | inactive | – | inactive | inactive | inactive | – | – | 10.6 µM (active) | 10.6 µM (active) | inactive | – | inactive |
| C=C(C)C(=O)OCCCCOC(=O)C(=C)C | inactive | – | – | inactive | inactive | inactive | inactive | – | – | inactive | inactive | – | inactive | – | inactive | inactive | inactive | inactive | – |
| CON(C)C(=O)Nc1ccc(Cl)cc1 | inactive | – | – | inactive | inactive | inactive | inactive | inactive | – | inactive | inactive | inactive | inactive | 27.3 µM (active) | inactive | – | inactive | inactive | inactive |
| CC(=O)NNc1ccccc1 | – | inactive | – | inactive | inactive | inactive | inactive | – | inactive | – | inactive | – | – | inactive | inactive | inactive | – | – | inactive |
| CN(C)c1ccc(N=O)cc1 | 48.7 µM (active) and 48.6 µM (active) | – | – | inactive | 24.4 µM (active) and 27.3 µM (active) | inactive | 43.4 µM (active) and 43.3 µM (active) | 3.87 µM (active) and 15.4 µM (active) | – | – | – | – | 43.4 µM (active) and inactive | – | 21.8 µM (active) and 21.7 µM (active) | 15.4 µM (active) | – | – | inactive |
